The list is not random: actives were taken first. Their share in the collection is about 3%.
SENP7 block – SENP7 protease inhibition. Q9BQF6. recombinant SENP7, Z-RLRGG-aminoluciferin luminescence, 40 min. 330,000 tested, 1.5% active. inhibition, % at 5 µM;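 active = inhibition above about 50% at the single test dose, limit read from the data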;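 also: plate controls were DMSO with enzyme for no effect and no enzyme buffer wells for full effect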
SENP8 block-1 – blocks human SENP8 cleavage of Nedd8 substrate | Q96LD8 | recombinant SENP8, Nedd8 substrate fluorescence | inhibition, % at 20 µM | 360,000 tested, 0.64% active; in the data active = inhibition mostly above about 40%, no sharp cut-off; inactive = mostly below about 27%
PPC-1+TRAIL kill – kills PPC-1 cancer cells in the presence of TRAIL; PPC-1 cells + TRAIL, ATPLite viability luminescence; cell killing (% activity), % at 4 µM or 5 µM; 220,000 tested, 0.41% active; AID 1443;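 active = cell killing above 50% in the first pass at 4 µM, then a duplicate retest at 5 µM averaging 50% or more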;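 also: plate controls were cells with TRAIL plus DMSO for no effect and medium-only wells lacking cells for full effect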
TRAIL sens C8 – caspase-8 TRAIL sensitization; inhibition (viability loss, TRAIL sensitization), % at 10 µM; 360,000 tested, 1% active; NB7+C8 cells + TRAIL, ATPlite viability luminescence;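 active = compounds causing at least 50% loss of cell viability in the single-dose screen, relative to plate controls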
SENP6 inh – SENP6 protease inhibition. 330,000 tested, 1.8% active. AID 2599. Q9GZR1. Recombinant SENP6 catalytic domain, aminoluciferin luminescence. inhibition, % at 10 µM;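 active = inhibition above about 50% at the single tested dose, limit read from the data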;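 also: plate controls were DMSO wells with enzyme for no effect and DMSO wells lacking enzyme for full effect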
Target sequence (Q9GZR1 628-1112 limits assumed): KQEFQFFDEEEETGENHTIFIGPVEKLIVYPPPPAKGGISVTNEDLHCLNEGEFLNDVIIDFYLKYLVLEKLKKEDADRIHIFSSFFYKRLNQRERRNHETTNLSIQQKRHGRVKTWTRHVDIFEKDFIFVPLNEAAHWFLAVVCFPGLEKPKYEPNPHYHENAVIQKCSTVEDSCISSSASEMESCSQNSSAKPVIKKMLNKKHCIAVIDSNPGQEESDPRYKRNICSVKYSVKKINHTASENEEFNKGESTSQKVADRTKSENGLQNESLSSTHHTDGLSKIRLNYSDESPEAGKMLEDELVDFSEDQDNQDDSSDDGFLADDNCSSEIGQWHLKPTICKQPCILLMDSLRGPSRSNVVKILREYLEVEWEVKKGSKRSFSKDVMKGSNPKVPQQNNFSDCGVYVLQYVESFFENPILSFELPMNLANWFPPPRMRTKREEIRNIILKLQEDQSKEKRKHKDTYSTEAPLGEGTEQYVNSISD
SENP8 block-2 – inhibitors of human SENP8 protease. Q96LD8. purified SENP8, Z-RLRGG-aminoluciferin cleavage, luminescence. inhibition, % at 10 µM. 330,000 tested, 1.2% active; in the data active = inhibition above about 50%
SENP8 conf – SENP8 (human) inhibition, single concentration confirmation | shares compounds with SENP8 block-1 | purified SENP8, Nedd8-AMC/pro-Nedd8 cleavage fluorescence, 30 min | inhibition, % at 25 µM | 1,400 tested, 15% active; in the data active = inhibition mostly above about 39%, no sharp cut-off; inactive = mostly below about 34%
Numbers without * were called inactive; · = no result shown; ! = a repeat was not active.

SMILES	SENP7 block	SENP8 block-1	PPC-1+TRAIL kill	TRAIL sens C8	SENP6 inh	SENP8 block-2	SENP8 conf
COc1ccc(C2CC(=O)c3c(O)cc(O)cc3O2)cc1O (stereo not drawn)	·	41*	·	-13	·	·	8
CC(C)c1noc2ncc(C(=O)c3cc(Cl)cc(Cl)c3O)cc12	2	46*	-21	-12	-3	-6	18
O=C(N/N=C/c1ccccn1)c1cccc(S(=O)(=O)N2CCCC2)c1	-2	45*	8	13	5	1	16
Cc1[nH]n(-c2ccc(F)cc2)c(=O)c1/C=N/c1sc2c(c1C#N)CCCC2	8	48*	8	16	11	8	23
CC(=O)N(O)CCCCCNC(=O)CCC(=O)N(O)CCCCCNC(=O)CCC(=O)N(O)CCCCCN	4	50*!	6	2	-2	1	19
Cc1nn(-c2ccc(N3CCCCC3)nn2)c(C)c1CCC(=O)Nc1ccc(F)cc1	7	-8	·	8	-3	-3	·
Cc1ccc(S(=O)(=O)N(C)C)cc1NC(=O)c1ccc2ccccc2n1	5	0	-4	12	-23	-1	·
Cc1ccc(C)c(C(=O)COC(=O)c2cccc(N3C(=O)c4c(C)nc5ccccc5c4C3=O)c2)c1	5	42*	65*	57*	2	4	14
CCOC(=O)c1ccccc1NC(=O)Cc1ccc(OC)c(S(=O)(=O)N2CCOCC2)c1	2	-46	·	-1	1	6	·
O=C1CN(c2nc(-c3ccccc3)c3cc(Cl)ccc3n2)c2ccccc2N1	4	6	14	21	2	-5	·
C/C=C/c1ccc(O)c(OC)c1	-18	17	·	-8	-10	-16	·
Cc1c(Cl)c(C(=O)NNC(=S)NCc2ccco2)nn1C	-7	40*	8	2	-12	-10	14
COc1ccc(NC(=O)C2(C)CCCN(C(C)C)C2)cc1F (stereo not drawn)	·	20	·	7	·	·	·
CCCCCCSc1ccc([C@@H]2[C@H]3C(=O)N(CC)C(=O)[C@H]3[C@]3(C(=O)OC)CCCN23)cc1	1	-41	·	15	6	11	·
CCOc1cc(C(c2c(C)[nH][nH]c2=O)c2c(C)[nH][nH]c2=O)ccc1O	9	47*	11	15	-4	6	53*
Cc1ccc(CSc2sc(C(=O)c3ccccc3)c(N)c2C#N)cc1	7	-43	-1	-5	26	13	·
CC(C)(C)C1=CC(O)(c2ccccc2)C=C(C(C)(C)C)C1=O	-4	15	·	-16	-17	-5	·
CCN(CC(=O)NC(C)(C)C)Cc1nc2c(Br)cc(Br)cc2c(=O)[nH]1	-4	41*	3	15	2	-10	25
CCOc1ccccc1N1CCN(C(=O)c2ccccc2)CC1	7	18	25	-7	-8	0	·
Cc1ccc2c(c1)C1CN(C)CCC1N2C(=O)COc1ccc(N(C)C(=O)C(C)(C)C)cc1 (stereo not drawn)	-3	8	-7	-3	-1	4	·
COc1cc(/C=C2\SC(=O)N(Cc3ccc(F)cc3)C2=O)cc([N+](=O)[O-])c1O	-4	40*	18	6	7	7	21
NNC(=O)c1cccc(COc2ccccc2Br)c1	14	24	-4	10	6	-2	·
O=C(N/N=C/C(Br)=C/c1ccccc1)c1n[nH]c2c1CCC2	1	-4	11	-6	1	12	·
Cc1ccc(S(=O)(=O)NCC2CCCO2)cc1[N+](=O)[O-] (stereo not drawn)	-11	45*	18	-4	0	-14	7
CC(C)CSc1nnc2c3ccccc3n(C)c2n1	15	-5	·	12	50	35	·
CCOc1ccc(CCNC(=O)CSc2n[nH]c(N)n2)cc1OCC	-1	-4	·	4	-6	-6	·
CC(=O)Nc1ccc(NC(=O)Nc2ccc3c(c2)N(C)C(=O)CS3)cc1	0	8	-4	6	2	-4	·

Screens: PubChem, Sanford-Burnham Center for Chemical Genomics
